According to PubChem BioAssay (NCI):
“And” between values parts separate entries of the source, which are not always exact repeats. Equal values may be shown once. About 83,000 compounds went through this panel and 20% of them were active in at least one assay; those are over-represented in the sample as a whole.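 For each line, cells grew in 96-well plates with the test compound present at a single concentration for 48 hours.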 The source made the active and inactive calls. The calls were made as follows: active = growth percent below 10; inactive = the rest.

Columns and labels:
Assay in all cases: NCI-60 one-dose screen, 48 h (100 = growth as untreated, 0 = no growth, -100 = all killed)
HCT-15 colon = conditions: 10 µM
HT29 colon = conditions: 10 µM
SNB-75 CNS = conditions: 10 µM
SNB-19 CNS = conditions: 10 µM
U251 CNS = conditions: 10 µM
PC-3 prostate = conditions: 10 µM
SK-MEL-5 melanoma = conditions: 10 µM
UACC-62 melanoma = conditions: 10 µM unless noted
LOX IMVI melanoma = conditions: 10 µM
SK-MEL-28 melanoma = conditions: 10 µM
SK-MEL-2 melanoma = conditions: 10 µM
EKVX NSCLC = conditions: 10 µM
SN12C renal = conditions: 10 µM
UO-31 renal = conditions: 10 µM
TK-10 renal = conditions: 10 µM unless noted
ACHN renal = conditions: 10 µM
CAKI-1 renal = conditions: 10 µM
A498 renal = conditions: 10 µM
CCRF-CEM leukemia = conditions: 10 µM
HL-60(TB) leukemia = conditions: 10 µM

Measured: growth

[Cl][Hg][c]1ccc2ccccc2c1
inactive: U251 CNS 93.1%
active: HCT-15 colon -72.3% | HT29 colon -71.3% | SNB-75 CNS -85.3% | SNB-19 CNS -62.9% | PC-3 prostate -35.1% | SK-MEL-5 melanoma -100% | UACC-62 melanoma -43% | LOX IMVI melanoma -100% | SK-MEL-28 melanoma -89% | SK-MEL-2 melanoma -90.7% | EKVX NSCLC -48.6% | SN12C renal -67.1% | UO-31 renal -89.3% | TK-10 renal -95.3% | ACHN renal -85.5% | CAKI-1 renal -94% | A498 renal -9.18% | CCRF-CEM leukemia 0.0061%

O=C(CBr)Nc1ccc(Cl)cc1
inactive: HCT-15 colon 17.6% | SNB-75 CNS 102% | SNB-19 CNS 88.8% | U251 CNS 86.8% | PC-3 prostate 93.3% | SK-MEL-5 melanoma 78.3% | UACC-62 melanoma 71.6% | SK-MEL-28 melanoma 102% | SK-MEL-2 melanoma 103% | SN12C renal 85.5% | UO-31 renal 90.1% | TK-10 renal 111% | ACHN renal 64% | CAKI-1 renal 22% | A498 renal 104%
active: HT29 colon 4.44% | LOX IMVI melanoma -57.4% | CCRF-CEM leukemia -28.3%

C[CH2][Hg][S]c1ccccc1C(=O)O
active: HCT-15 colon -84.7% | HT29 colon -59% | SNB-75 CNS -43.7% | U251 CNS -6.81% | SK-MEL-5 melanoma -68.3% | LOX IMVI melanoma -54.9% | SK-MEL-28 melanoma -87.5% | SK-MEL-2 melanoma -52.4% | SN12C renal -60.6% | UO-31 renal -61.8% | TK-10 renal -94.2% | ACHN renal -92.9% | CAKI-1 renal -95.2% | CCRF-CEM leukemia -17.5%
inactive: SNB-19 CNS 50.6% | PC-3 prostate 55.8% | EKVX NSCLC 63.6%

CN(CCCl)c1ccc(/C=C/C2=[N+](C)c3ccccc3C2(C)C)cc1
inactive: SNB-75 CNS 38.9% | SNB-19 CNS 42.5% | U251 CNS 13.1% | SK-MEL-5 melanoma 21.8% | UACC-62 melanoma 31.6% | LOX IMVI melanoma 16.9% | SK-MEL-28 melanoma 40.1% | SK-MEL-2 melanoma 46% | EKVX NSCLC 54.6% | UO-31 renal 87.3% | TK-10 renal 54.7% | ACHN renal 85.2% | CAKI-1 renal 102%
active: HT29 colon 5.58% | PC-3 prostate 5.9% | SN12C renal 1.3%

CC[C@@H](C)[C@@H]1NC(=O)C(NC(=O)C(CC(C)C)N(C)C(=O)C2CCCN2C(=O)C(C)O)C(C)OC(=O)C(Cc2ccc(OC)cc2)N(C)C(=O)C2CCCN2C(=O)C(CC(C)C)NC(=O)C(C)C(=O)C(C(C)C)OC(=O)C[C@H]1O (some centres undefined)
active: HCT-15 colon -32.7% | HT29 colon -53.2% | SNB-75 CNS -95.7% | SNB-19 CNS -44% | U251 CNS -43.8% | PC-3 prostate -37.2% | SK-MEL-5 melanoma -98.1% | UACC-62 melanoma -68.9% | LOX IMVI melanoma -70.2% | SK-MEL-2 melanoma -52.4% | EKVX NSCLC -10.5% | SN12C renal -14.5% | UO-31 renal -33.2% | TK-10 renal -15.3% | ACHN renal -70.5% | CAKI-1 renal -6.01% | HL-60(TB) leukemia -25.2% | CCRF-CEM leukemia -20.7%

O=[N+]([O-])c1cc[n+]([O-])c2ccccc12
active: HT29 colon -31.4% | SNB-75 CNS -82.2% | SNB-19 CNS -17.6% | U251 CNS -26.3% | PC-3 prostate -10.8% | SK-MEL-5 melanoma -92.5% | UACC-62 melanoma -85.2% | LOX IMVI melanoma -73.7% | SK-MEL-28 melanoma -86.9% | SK-MEL-2 melanoma -56.2% | EKVX NSCLC -3.54% | SN12C renal -27.5% | UO-31 renal -29.5% | TK-10 renal -22.6% | ACHN renal -42.4% | CAKI-1 renal -28% | A498 renal -34.7% | HL-60(TB) leukemia -26.9% | CCRF-CEM leukemia -11.1%

NC(=O)c1cc([N+](=O)[O-])c(Cl)c([N+](=O)[O-])c1Cl
inactive: SNB-75 CNS 65.1% | SNB-19 CNS 74% | PC-3 prostate 46.7% | SK-MEL-28 melanoma 39.6% | EKVX NSCLC 35.8% | SN12C renal 18.8%
active: HCT-15 colon -63.9% | HT29 colon -88.4% | U251 CNS -81.5% | UACC-62 melanoma 5.65% | LOX IMVI melanoma -50% | SK-MEL-2 melanoma -14.5% | UO-31 renal -62.6% | TK-10 renal -100% | ACHN renal -89.7% | HL-60(TB) leukemia -26.9% | CCRF-CEM leukemia -23.5%

[Cl][Hg][c]1ccc(Cl)s1
inactive: HT29 colon 25.2% | SNB-75 CNS 58.1% | SNB-19 CNS 75.5% | U251 CNS 14.9% | PC-3 prostate 64.1% | SK-MEL-5 melanoma 46% | UACC-62 melanoma 51.3% | SK-MEL-2 melanoma 64.3% | SN12C renal 34.1% | TK-10 renal 30.9% | A498 renal 104%
active: LOX IMVI melanoma -70.9% | SK-MEL-28 melanoma -85.4% | EKVX NSCLC -18.7% | UO-31 renal -64.3% | ACHN renal -80.9% | CAKI-1 renal -53% | CCRF-CEM leukemia -11%

COc1cc(/C=C(/C)[N+](=O)[O-])ccc1O
33.1% (inactive) and -9.24% (active): SK-MEL-28 melanoma
74.3% (inactive) and 1.18% (active): SNB-75 CNS
-21.2% (active) and 61.7% (inactive): TK-10 renal
-39.8% (active) and 16.4% (inactive): ACHN renal
active: HT29 colon 3.02% and -26.9% | LOX IMVI melanoma -25.7% and -73.2% | UO-31 renal -10.8% and -16.8% | CAKI-1 renal -0.672% | CCRF-CEM leukemia -35%
55.4% (inactive) and -53.8% (active): UACC-62 melanoma
inactive: SNB-19 CNS 81.5% and 75.1% | U251 CNS 25.4% and 28% | PC-3 prostate 60.7% and 56.6% | SK-MEL-5 melanoma 82.3% and 64.6% | SK-MEL-2 melanoma 19.6% and 72.1% | EKVX NSCLC 84.6% | SN12C renal 27.5% and 23.2% | A498 renal 87.9% and 100%

COc1cc(/C=C\[N+](=O)[O-])ccc1O
-66.1% (active) and 46.7% (inactive): LOX IMVI melanoma
inactive: HT29 colon 32.3% and 90.3% | SNB-75 CNS 93.6% and 96.7% | SNB-19 CNS 82.6% and 81.2% | U251 CNS 50.1% and 64.1% | PC-3 prostate 97.6% and 90.3% | SK-MEL-5 melanoma 77% and 79.3% | UACC-62 melanoma 61.1% and 80.2% | SK-MEL-28 melanoma 55.8% and 97.3% | SK-MEL-2 melanoma 87.7% and 93.5% | EKVX NSCLC 108% and 91.7% | SN12C renal 67.3% and 94.1% | UO-31 renal 44.5% and 70.1% | TK-10 renal 23.5% and 87.1% | ACHN renal 13.4% and 82.9% | CAKI-1 renal 74.4% | A498 renal 97.6% and 102%
6.86% (active) and 70.4% (inactive): CCRF-CEM leukemia
9.29% (active) and 48.1% (inactive): HL-60(TB) leukemia

COc1ccc(/C=C(\C)[N+](=O)[O-])cc1OC
inactive: SNB-75 CNS 56.5% | SNB-19 CNS 99.8% | PC-3 prostate 51% | SK-MEL-5 melanoma 54.6% | UACC-62 melanoma 32.7% | SK-MEL-2 melanoma 21.4% | SN12C renal 39.9% | A498 renal 111%
active: HCT-15 colon 0.0541% | HT29 colon -67% | LOX IMVI melanoma -58.7% | SK-MEL-28 melanoma -67.2% | UO-31 renal -83% | TK-10 renal -69.2% | ACHN renal -59.9% | CAKI-1 renal -84.4% | CCRF-CEM leukemia -16.4%

O=[N+]([O-])c1ccc(N2CCOCC2)c2c1no[n+]2[O-]
active: HT29 colon -29.3% | SNB-75 CNS -15.5% | U251 CNS 2.99% | UACC-62 melanoma -24.9% | LOX IMVI melanoma -14.3% | SK-MEL-2 melanoma -4.77% | UO-31 renal 8.16% | TK-10 renal -0.265%
inactive: SNB-19 CNS 28.8% | PC-3 prostate 10.9% | SK-MEL-5 melanoma 25.4% | SK-MEL-28 melanoma 49.3% | EKVX NSCLC 46.5% | SN12C renal 16.8% | ACHN renal 13.6% | CAKI-1 renal 26.1%

O=[N+]([O-])c1ccc(N(CCO)CCO)c2c1no[n+]2[O-]
active: HT29 colon -78.6% | SNB-75 CNS -39.3% | SNB-19 CNS -17.9% | U251 CNS -69.2% | PC-3 prostate -5.95% | SK-MEL-5 melanoma -73.9% | UACC-62 melanoma -41.6% | LOX IMVI melanoma -26.5% | SK-MEL-28 melanoma -8.85% | SK-MEL-2 melanoma -16.3% | EKVX NSCLC -9.06% | SN12C renal -4.84% | UO-31 renal 7.25% | TK-10 renal -13.4% | ACHN renal -12.3% | CAKI-1 renal -11.9% | A498 renal -15.6% | HL-60(TB) leukemia -33.1% | CCRF-CEM leukemia -38%

COC(=O)C1C(O)C(C)C(O)C(C)/C=C\C=C(C)C(=O)Nc2c(C)c(OC(C)=O)c3c(c2O)C(=O)C(C)=C2OCOC(=C23)C(C)=CC(C)(O)C(O)C(C)C1O (centres undefined)
inactive: HCT-15 colon 43.8% | HT29 colon 90.3% | SNB-75 CNS 32.4% | SNB-19 CNS 99.1% | U251 CNS 45.9% | PC-3 prostate 48.8% | SK-MEL-5 melanoma 99% | UACC-62 melanoma 97.4% | LOX IMVI melanoma 78.7% | SK-MEL-2 melanoma 96.2% | EKVX NSCLC 110% | SN12C renal 94.9% | UO-31 renal 103% | TK-10 renal 107% | ACHN renal 85.7% | CAKI-1 renal 95.5% | CCRF-CEM leukemia 96.1%

C/C1=C\[C@H](C)C[C@H](C)OC(=O)C[C@H](c2ccc(O)cc2)NC(=O)[C@@H](Cc2c(Br)[nH]c3ccccc23)N(C)C(=O)[C@H](C)NC(=O)[C@@H](C)C1
active: HCT-15 colon -38.1% | HT29 colon -33.5% | SNB-75 CNS -76.4% | SNB-19 CNS -21.9% | U251 CNS -50.6% | PC-3 prostate -59.6% | SK-MEL-5 melanoma -74.5% | UACC-62 melanoma -1.83% | LOX IMVI melanoma -32.7% | SK-MEL-2 melanoma -67.3% | EKVX NSCLC -23.6% | UO-31 renal -92.1% | TK-10 renal -81.7% | ACHN renal -18.7% | CAKI-1 renal -43.2% | CCRF-CEM leukemia -21.5%
inactive: SN12C renal 14.2%

O=S(=O)(F)c1ccc(Cl)cc1
inactive: HT29 colon 106% | SNB-75 CNS 92.9% | SNB-19 CNS 101% | U251 CNS 109% | PC-3 prostate 91.4% | SK-MEL-5 melanoma 108% | UACC-62 melanoma 103% | LOX IMVI melanoma 96.7% | SK-MEL-28 melanoma 119% | SK-MEL-2 melanoma 124% | EKVX NSCLC 110% | SN12C renal 105% | UO-31 renal 91.5% | TK-10 renal 107% | ACHN renal 111% | CAKI-1 renal 105% | A498 renal 122% | HL-60(TB) leukemia 123% | CCRF-CEM leukemia 92.7%
